S1P2 blocker: human S1P2 receptor antagonists, primary screen, cell-based. cell-based S1P2 antagonist assay, inhibition at 5 uM. inhibition, % at 5 µM. 97,000 compounds, 0.21% hits. AID 736, 2007; in the data active means inhibition above about 45%;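 further: CRE beta-lactamase reporter cells expressing human S1P2 stimulated with S1P; 0% = agonist at EC80 alone and 100% = agonist plus reference antagonist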
Target sequence (O95136 whole entry, looked up): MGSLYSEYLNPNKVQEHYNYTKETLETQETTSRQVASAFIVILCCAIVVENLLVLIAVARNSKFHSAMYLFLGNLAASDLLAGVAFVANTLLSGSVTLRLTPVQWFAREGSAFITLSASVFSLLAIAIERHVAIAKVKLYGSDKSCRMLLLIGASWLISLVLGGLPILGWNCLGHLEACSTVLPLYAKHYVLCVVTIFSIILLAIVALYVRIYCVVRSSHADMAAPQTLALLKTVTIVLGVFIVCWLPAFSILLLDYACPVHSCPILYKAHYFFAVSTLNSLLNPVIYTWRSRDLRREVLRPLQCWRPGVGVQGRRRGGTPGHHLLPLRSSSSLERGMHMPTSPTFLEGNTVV
PostGolgi ctrl: growth inhibition of yeast control strain, primary screen, counter-screen for post-Golgi transport modulator project. AID 738, 2007. 98,000 compounds, 5% hits. inhibition, % at 10 µM. efflux-deficient yeast background strain, growth absorbance A615, 16 h
PostGolgi yeast: phenotypic screen on post-Golgi transport, primary screen | post-Golgi transport phenotypic cell assay | inhibition, % at 10 µM | 98,000 compounds, 0.9% hits;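 further: yeast cells grown in 1536-well plates; yeast grown about 18 h at 30C before absorbance read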
GALR2 ag: GALR2 receptor agonists, primary screen, cell-based. 140,000 compounds, 0.48% hits. activation, % (test concentration not listed). GALR2-expressing cells, agonist activation read-out; in the data active means activation above about 5%, passing the limit was not always enough;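 further: 0% = vehicle buffer wells and 100% = reference agonist at full effect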
GALR2 blocker: GALR2 antagonists in receptor-expressing cells, primary screen | Galanin receptor type 2 (Homo sapiens), O43603 | antagonist mode | inhibition, % at 4 µM | 140,000 compounds, 0.39% hits; in the data active means inhibition above about 27%;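 further: cells stimulated with galanin 1-16 at roughly its EC80; 0% = agonist challenge control and 100% = basal control without agonist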
S1P2 agonist: S1P2 receptor agonists, primary screen, cell-based. S1P2-expressing cell line, agonist reporter read-out. activation, % at 4.5 µM. 97,000 compounds, 0.46% hits. AID 729, 2007; in the data active means activation above about 16%;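 further: 0% = vehicle low control and 100% = maximal reference agonist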
Numbers without * were called inactive; x = no result shown. The sample as a whole holds a higher share of hits than the screen did. Unless noted, no stated cut-off is given here; in the data, active means inhibition above about 30%; inactive means the rest.

SMILES	S1P2 blocker	PostGolgi ctrl	PostGolgi yeast	GALR2 ag	GALR2 blocker	S1P2 agonist
CCn1c(O)c(/C=N/N=C/c2ccccc2)c2ccc(C3=NNC(=O)CC3)cc21	12	48*	3	-1	4	0
CNc1nc(SCc2ccccc2)nc(N2CCOCC2)n1	-31	15	5	-1	3	1
Cc1ccccc1CS(=O)(=O)c1nnc([C@H](CC(C)C)NC(=O)OC(C)(C)C)o1	13	45*	41*	2	19	-4
O=C(Cn1nnc2c(cnn2-c2ccccc2)c1=O)N1CCN(c2ccccc2F)CC1	-15	37*	-5	-2	-10	-8
CCOC(=O)N1CCN(c2c(F)cc3[nH]c(=S)[nH]c3c2Br)CC1	-24	33*	1	0	-4	3
COc1cc(-c2nc3n(n2)C(c2cccc(OC)c2OC)C2=C(CCCC2=O)N3)cc(OC)c1OC (configuration not stated)	-38	-9	9	0	-3	27*
Cc1ccccc1CSc1nccn1-c1ccccc1	3	0	-11	-2	-5	-5
O=C(CSc1ncnc2sc3c(c12)CCCC3)N1CCC(c2noc3ccc(F)cc23)CC1	16	12	23	0	8	-8
O=C(Oc1ccc(/C=N/O)cc1)c1ccccc1	17	31*	12	0	-1	-1
COc1ccc(N2CCN(c3ncnc4c3[nH]c3ccccc34)CC2)cc1	63*	13	1	0	15	-3
O=C(CSc1nnc2scc(-c3ccccc3)n12)Nc1nsc(-c2ccccc2)n1	-15	11	7	-1	-5	-2
COc1ccc(-n2c(C)cc(-c3csc(NC(=O)c4ccc(S(=O)(=O)N(C)C)cc4)n3)c2C)cc1	x	x	x	-1	16	x
Cc1ccc(CNC(=O)CSCC(=O)O)cc1	-3	41*	4	-1	4	-7
Cc1cc(C)nc(N/N=C/C(Cl)=C/c2ccccc2)n1	-7	-1	31*	-1	12	2
CCCCN(CCCC)C(=S)NC(=O)c1ccccc1Cl	x	x	x	-1	6	x
CCCn1c(N)c(C(c2ccc(C(=O)OC)cc2)N2CCN(c3ccccc3)CC2)c(=O)[nH]c1=O (configuration not stated)	17	-3	-23	-1	5	-4
CN(C)S(=O)(=O)c1ccc(NC(=O)c2ccc(Br)o2)cc1	-12	-7	-5	-2	3	-2
O=C(COC(=O)c1ccccc1)Nc1ccccc1N1CCOCC1	-3	x	x	-2	-2	-4
Fc1ccc2[nH]c3c(N4CCN(c5ccccc5)CC4)ncnc3c2c1	x	80*	76*	0	23	x
Cc1cc(C)cc(C(=O)O/N=C(\N)c2ccc(Br)cc2)c1	12	30*	8	-1	-5	-2
COc1ccc(-c2cn(-c3ccc(C)cc3)c(=O)n2CC(=O)Nc2cccc(F)c2)cc1	-19	16	8	15*	-20	-5
CN=C(Nc1cc(Cl)ccc1Cl)SC1CC(=O)N(c2ccc(C(=O)OC)cc2)C1=O (configuration not stated)	-22	38*	17	-2	-9	-7
FC(F)(F)c1nnc(-c2ccccc2)nc1N1CCOCC1	-20	1	8	0	-5	-1
Cc1ccc(C2=Nc3ccccc3N(C(=O)c3ccccc3)C(C)C2)cc1 (configuration not stated)	x	x	x	1	-7	x
Cn1c(Cn2nnc(-c3ccccc3)n2)nnc1SCc1ccccc1Cl	3	16	0	-2	-4	-3
SMILES	S1P2 blocker	PostGolgi ctrl	PostGolgi yeast	GALR2 ag	GALR2 blocker	S1P2 agonist
Cc1oc(-c2ccc(Cl)cc2)nc1CN1CCC(C(=O)N2CCc3ccccc3C2)CC1	11	7	-2	-3	-9	-9
CCCSc1oc(-c2ccco2)nc1S(=O)(=O)c1ccccc1	-13	33*	15	-2	-2	0
NC(=O)c1ccc(NC(=O)c2ccc(CN3CCOCC3)cc2)cc1	-8	10	-3	0	6	-2
C=CCCCCCCCCc1nc(=S)[nH][nH]1	-4	67*	9	-2	-3	-5
CCOC(=O)c1oc2ccc3c(c2c1C)C(=O)CC1(CCN(C(=O)OCC)CC1)O3	x	35*	-7	1	-17	x
Cc1[nH]nc2c1C1(CCN(C(=O)c3ccccc3)CC1)C(C#N)=C(N)O2	-12	5	6	0	8	-6
Cc1nc(SC2CCOC2=O)c2c(C)c(C)sc2n1 (configuration not stated)	1	36*	9	-4	4	-7
Oc1ccc(/C=N/n2c(-c3ccco3)csc2=Nc2cccnc2)c(O)c1	x	x	x	0	-8	x
O=C(Nc1ccc(N2CCN(C(=O)c3ccco3)CC2)c(Cl)c1)c1c(F)c(F)c(F)c(F)c1F	3	63*	22	0	-21	-6
COc1ccc(S(=O)(=O)N2CCOCC2)cc1Cl	-4	1	-7	0	-11	-4
COc1ccc(/C=N/OCC(=O)NCc2cccs2)c(OC)c1	x	x	x	-1	0	x
Cc1cccc(-n2nnc(C(=O)N3CCc4ccccc4C3)c2N)c1	16	34*	-1	0	-4	-6
CC(C)N(Cc1nc(-c2ccc(Cl)cc2)no1)C(=O)CCC1CCCC1	-6	35*	3	-3	-15	-1
FC(F)(F)c1cccc(-c2nnc(-c3ccccc3)c(N3CCOCC3)n2)c1	16	35*	16	0	-9	-6
Fc1ccc(COc2ccc(Br)cc2CNCc2ccncc2)cc1	5	94*	103*	-1	-2	-3
Cc1cccc(-n2ncc3c(N4CCCC4)ncnc32)c1	0	x	x	0	12	-5
CC1CCN(S(=O)(=O)c2cc(C(=O)N3CCN(c4ncccn4)CC3)ccc2Br)CC1	x	x	x	1	-6	x
O=c1[nH]c(=O)n(-c2ccc(F)cc2)c2c1C(C(F)(F)F)(C(F)(F)F)N=C(c1ccc(F)cc1)N2	x	x	x	-1	18	x
O/N=C/c1cn(-c2ccccc2)nc1-c1ccc2c(c1)OCCO2	4	31*	8	-2	-2	-8
COc1cccc(-c2cc(C(=O)N3CCN(C(c4ccccc4)c4ccccc4)CC3)no2)c1	26	1	38*	-3	2	-8
CN(C1CCCCC1)S(=O)(=O)c1ccc(NC(=O)c2ccc(Br)o2)cc1	-4	35*	-7	2	-4	-9
